# High-throughput results (PubChem BioAssay)
# A selection: hits, their analogues and other compounds. The true share with any hit is near 1.3%.
# BRCA1 expr up: BRCA1 expression activation; MCF7-BRCA1-FFLuc reporter, luminescence, 48 h; response scale: scaled: vehicle 0%, 10 µM genistein 100%; Potency, µM (top dose mostly 46.1 µM), for the others: at the top dose activation, hits mostly activators; 1.1% of 380,000 active; AID 624202; also: potency is read from the fitted curve at half-maximal effect; nearly all actives have a fitted effect of over 80% in size
#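 48 h compound treatment of MCF7-BRCA1-FFLuc cells (phenol-red free MEM, 37 °C), then 15 min with luciferase substrate and luminescence imaging.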
# IL-2 act: activators of IL-2. IL-2 activation reporter assay, cell-based qHTS; stimulated with anti-CD3/CD4/CD28 beads; in transgenic mouse T cells. activation, % (series mostly up to about 46 µM). 0.065% of 360,000 active. AID 652025; in the data active = activation above about 50%; inconclusive = mostly about 30% to 49%; also: 0% is about no effect
#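 Unstimulated transgenic mouse T cells preincubated 60 min with compound, then stimulated with anti-CD3/anti-CD4-coated beads plus anti-CD28 for 18 h at 37 degrees C. IL-2 response read as EGFP and DsRed fluorescence by plate cytometry.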
# Mito fusion act: mitochondrial division inhibition or fusion activation. AID 485298. Potency, µM (titrated, usually from 46.1 µM), without a hit: top-dose growth rescue (activation), hits mostly activators. 0.23% of 320,000 active. S. cerevisiae fusion-defective mutant growth rescue, CellTiterGlo 48 h; also: potency is read from the fitted curve at half-maximal effect; % of control where 0% means no effect; nearly all actives have a fitted effect of over 45% in size
#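 Yeast fusion mutant, YPEG (non-fermentable carbon), compound, 48 h at 37C non-permissive; CellTiterGlo added, 10 min RT, luminescence read. Rescued growth = division inhibition.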
# TCR act: activators of T cell receptors; primary human leukocytes, anti-CD3, IL-2 HTRF, 48 h; Potency, µM (highest dose often 9.22 µM), without a hit: at the highest dose activation of IL-2 secretion, most hits filed as activators; 330,000 tested, under 10 active; AID 504894; also: % of control where 0% means no effect
#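 Readout: HTRF IL-2, Eu-cryptate/d2 antibody pair, 320nm excitation, 665nm emission. Stimulus: a-CD3 beads, no co-stimulation. Cells: primary human leukocytes. Exposure: 48 hr with compound.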
# p53 reactivator: mutant p53 re-activation in reporter cells. H1299 p53-A138V BP100-luciferase reporter, luminescence, 24 h. Potency, µM (top dose mostly 92.2 µM), inactives show at the highest dose activity change, positive = activation, hits mostly activators. 0.063% of 320,000 active. AID 504706; also: potency is read from the fitted curve at half-maximal effect; % of control where 0% means no effect; nearly all actives have a fitted effect of over 45% in size
#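 H1299 (p53-null), stable ts p53-A138V + BP100-Luc; 1000 cells/well, Opti-MEM/10% FBS; cpd 4 pt, 1:5; 24 h, 37 deg C, 5% CO2; detection reagent 10 min RT; luminescence.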
# The depositor's hits bear a star; ? = inconclusive; . = no result given; [ ] = dose if it differs, or a comment. Unless noted, calls follow the shape of the dose curve; as a rule, active = well fitted curve in the direction sought with a large enough effect; inconclusive = small, poorly fitted or top-dose-only effect, or another doubt; inactive = no such curve, though single readings can be large; an effect the other way counts as inactive or inconclusive.
SMILES,BRCA1 expr up,IL-2 act,Mito fusion act,TCR act,p53 reactivator
S=c1ncc2n[nH]nc2[nH]1,6.9%,.,.,.,.
C/C(=N\Nc1ccc(Cl)c(C(=O)O)c1)c1cccs1,12.6µM*,-2.4,0.1%,-0.2%,8.4%
c1coc(CNc2nc[n+]3c4c2ncn4CC3)c1,-7.5%,.,.,.,.
COc1cc(C(F)(F)F)ccc1C(=O)NCCc1ccco1,6.31µM*,1.1,-4.8%,2.2%,12.3%
COc1ccc(OC)c(/C=C/c2c3ccccc3cc[n+]2C)c1,-71.8%,.,.,.,.
COc1ccc2c(c1)c1c(c(=O)n(-c3cc(Cl)ccc3C)c(=O)n1Cc1ccc(F)cc1)n2C,2.1%,.,.,.,.
COc1ccc(/C(N)=N/OC(=O)c2ccc3c(c2)OCO3)cc1,3.16µM*,1.1,6.3%,1.9%[46.1 µM],18.8%
Cc1cc(NC(=O)/C(C#N)=C/c2ccc(-c3ccc(SC(F)F)cc3)o2)n(-c2ccccc2)n1,-19.1%,100.4*,-0.8%,-2.0%[46.1 µM],-3.1%
O=C(N/N=C\c1ccc2c(c1)OCO2)c1ccco1,3.16µM*,-3.2,-1.7%,-8.4%[46.1 µM],?
Cc1cc(OCc2cc(C(=O)N(C)C(C)c3ccccn3)no2)cc(C)c1Cl (stereo not given),11.2µM*,-0.6,9.8%,0.4%,?
Cn1c2ccccc2c(=O)c2ccc(C#CC3(N)CCCCC3)cc21,5.62µM*,-0.2,-4.8%,6.9%,.
COc1ccc(C(=O)O/N=C(\N)c2ccc(Cl)cc2)cc1,2.51µM*,-1.3,-20.3%,-4.0%,?
O=C(O)c1cccc(COc2ccc(CO)cc2Cl)c1,-103.9%,1.4,-2.4%,-3.5%,-22.8%
Cc1cc(C(=O)N/N=C/c2ccc([N+](=O)[O-])s2)n[nH]1,-81.9%,-4.8,18.9%,1.6%,6.0%
COC(=O)c1ccc(COC(=O)c2ccc(N(C)C)cc2)cc1,5.01µM*,-4.0,3.8%,-7.0%,10.9%
COc1ccc(/C=N/Nc2ncccc2[N+](=O)[O-])c(OC)c1,14.1µM*,-3.5,-1.8%,-1.1%,?
O=C(N/N=C\c1cccc(OC(=O)c2ccco2)c1)c1ccc2c(c1)OCO2,80.9%,-0.6,2.6%,-3.9%[46.1 µM],?
CCS(=O)(=O)N1Cc2ccccc2CC1C(=O)Nc1cccc(C)c1 (stereo not given),5.01µM*,7.3,2.1%,7.6%,3.9%
NC(=O)C1(N2CCCCC2)CCN(S(=O)(=O)c2cc(Cl)sc2Cl)CC1,-17.9%,-0.5,28.2µM*,6.0%,-0.9%
CCC(=O)c1ccc(N2CCN(C(=O)c3ccccc3Br)CC2)c(F)c1,1.5%,-0.4,1.3%,-2.7%,-3.3%
COc1ccccc1C(=O)O/N=C(\N)c1ccc(Cl)cc1,-40.9%,-0.2,3.6%,-4.5%,15.7%
CCN1CCc2nc(NC(=O)c3ccc4c(c3)OCCO4)sc2C1,4.47µM*,-1.3,0.4%,8.0%,9.1%
CCc1cccc(C)c1NC(=O)CN1C(=O)C2(SCC(=O)N2c2cc(C)cc(C)c2)c2ccccc21 (stereo not given),-38.9%,.,.,.,.
COc1ccc2nc3oc(C(=O)N4CCCCC4)cc3cc2c1,7.08µM*,-3.2,3.6%,4.4%[46.1 µM],?
O=C(O)c1cccc(-c2ccc(/C=c3/sc4nc5ccccc5n4c3=O)o2)c1,?,10.9,31.6µM*,-0.7%,14.3%
SMILES,BRCA1 expr up,IL-2 act,Mito fusion act,TCR act,p53 reactivator
O=C(Nc1ccc(F)c(Cl)c1)c1cc(C2CCCCN2C(=O)C2CC2)on1 (stereo not given),0.0%,1.2,.,.,.
Cc1ccc(-c2c(C(=O)N3CCN(c4cccc(C)c4)C(C)C3)oc(=O)c3ccccc23)cc1 (stereo not given),-50.7%,.,.,.,.
CCOC(=O)c1c(N)sc2c1CCN(Cc1ccccc1)C2,-24.2%,.,.,.,.
c1ccc(Oc2ccc(-c3ccnc4ncnn34)cc2)cc1,2.5%,-3.1,-4.0%,7.8%,4.9%
CN(C)c1ccc(/C=C2\C=Cc3ccccc32)c(F)c1,5.5%,.,.,.,.
O=C(O)c1ccc(COc2ccc(CO)cc2Cl)cc1,7.94µM*,-0.2,0.7%,-14.2%,20.6%
O=C(N/N=C/c1ccc2c(c1)OCO2)c1ccc2c(c1)OCO2,8.91µM*,-0.9,-0.4%,-9.1%,-0.2%
CC(C)(C)c1csc(NC(=O)c2ccc(Cl)s2)n1,-20.1%,-1.3,16.9%,-0.3%,-1.5%
CCCCCC(=O)Nc1ccc2ccccc2c1,2.82µM*,0.7,-0.6%,18.2%[46.1 µM],?
Cc1ccc(S(=O)(=O)N2CCN(c3nc(-c4cccs4)cc4ccccc34)CC2)cc1,0.0%,.,.,.,.
CCc1ccc(NC(=O)C(=S)NC2CCCCC2)cc1,2µM*,0.3,8.8%,.,20.3%
O=C(CN1CCOCC1)Nc1ccc(-c2nc3ccccc3[nH]2)cc1,11.2µM*,-1.3,-0.6%,2.3%,15.8%
Cc1ccc(NC(=O)c2ccc(OC(=O)c3cc4ccccc4o3)cc2)cc1,3.98µM*,-0.5,1.2%,2.5%,?
COc1ccc(C(=O)Cn2cnc3ccccc3c2=O)cc1,?,1.7,-3.5%,-0.7%,?
CCCCn1cnc2c(cnn2-c2ccc(Cl)cc2)c1=O,11.2µM*,0.8,-0.9%,-3.7%[46.1 µM],?
CN(C)c1ccc(NC(=O)CN2CCc3ccccc3C2)cc1,11.2µM*,-0.2,-1.9%,-7.7%,?
CCCCn1cnc2c(cnn2-c2ccc(F)cc2)c1=O,?,0.0,-0.8%,-2.5%,?
O=C(NC(=S)Nc1ccccn1)c1ccccc1,?,0.7,35.5µM*,1.5%,?
COc1ccccc1C1N=C(c2ccccc2C)NO1 (stereo not given),12.6µM*,1.4,-2.6%,-5.3%,?
Cc1nc(NCc2ccccn2)c2c3c(sc2n1)CCCC3,-16.3%,4.8,20µM*,1.5%,-2.6%
Nc1cccc[n+]1C(c1ccnc2ccccc12)[n+]1ccccc1N,-2.5%,.,.,.,.
CC1CCN(S(=O)(=O)c2ccc3c(c2)CCC(=O)N3CC(=O)Nc2cccc(C#N)c2)CC1,.,.,-0.4%,.,.
COC(=O)c1ccc(COC(=O)c2ccccc2OC)cc1,-4.9%,-1.4,11.5%,3.8%[46.1 µM],22.4µM*
O=C(Nc1ncc(Cc2ccccc2Cl)s1)C1CCCO1 (stereo not given),4.47µM*,-1.6,8.2%,0.1%[46.1 µM],14.1µM*
Clc1ccc(Cc2nnc(-c3ccccc3Br)o2)cc1,14.1µM*,-1.1,2.1%,-3.9%,18.8%
Cc1ccc(NC(=O)C(=O)NCC2CCCO2)cc1C (stereo not given),?,4.8,3.6%,0.4%,9.8%
CCS(=O)(=O)N1CCc2cc(C(=O)Nc3cccc(C)c3C)ccc21,2.5%,.,.,.,.
COc1cc(C(C)=O)ccc1OC(=O)c1cc2cccc(OC)c2oc1=O,0.0%,1.9,-2.4%,-275.0%,-0.5%
CCN1CCc2nc(NC(=O)Cc3ccc4c(c3)OCCO4)sc2C1,6.9%,1.7,-4.7%,-5.8%,-0.2%
